Drawing on article PMC8384837, “Expanding the binding specificity for RNA recognition by a PUF domain”, this text covers binding signal for nine sequences.

Numbering of substitutions follows the chain as printed.

Holding throughout (experiment): yeast three-hybrid, YBZ-1, SC-Leu-His + 0.5 mM 3-AT, 4 days
Holding throughout (details): tags: N-Gal4 AD-HA kept; label: inside an RPR1-promoter hybrid RNA with tandem MS2 sites; ssRNA

Experiment [1] deals with PUM1 PUF domain R2-KKG (Homo sapiens, UniProt Q14671 828-1176, N899K;Y900K;Q903G). In outline: (§1)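 The interaction score is the log change in variant frequency from input to selection. Scores were computed in log2 with a pseudocount of 1 for absent variants, using Illumina sequencing of PCR-amplified repeat regions. The input came from four days on SC-Leu and the selection from four days on SC-Leu-His + 0.5 mM 3-AT. The cells were strain YBZ-1 (LexA–MS2 coat fusion, HIS3 reporter) co-expressing Pumilio-1 PUF domain libraries and matching RNA elements from a centromeric plasmid.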

Experiment [2] has as its target PUM1 PUF domain R5-KHC (Homo sapiens, UniProt Q14671 828-1176, C1007K;R1008H;Q1011C). In outline:
as §1

Experiment [3] deals with PUM1 PUF domain R3-EFE (Homo sapiens, UniProt Q14671 828-1176, C935E;R936F;Q939E). The method in brief: as §1
The target of experiment [4] is PUM1 PUF domain R3-RTL (Homo sapiens, UniProt Q14671 828-1176, C935R;R936T;Q939L). The method in brief:
as §1

Experiment [5] concerns the target PUM1 PUF domain R5-AVR (Homo sapiens, UniProt Q14671 828-1176, C1007A;R1008V;Q1011R). In outline: as §1
Experiment [6] addresses PUM1 PUF domain R4-SNC (Homo sapiens, UniProt Q14671 828-1176, N971S;H972N;Q975C). The method in brief: as §1
The target of experiment [7] is PUM1 PUF domain R8-VWK (Homo sapiens, UniProt Q14671 828-1176, N1122V;Y1123W;Q1126K). The method in brief:
as §1

The target in experiment [8] is T1, PUM1 PUF domain R6-SYS (Homo sapiens, UniProt Q14671 828-1176, N1043S;Q1047S).
T1 sequence: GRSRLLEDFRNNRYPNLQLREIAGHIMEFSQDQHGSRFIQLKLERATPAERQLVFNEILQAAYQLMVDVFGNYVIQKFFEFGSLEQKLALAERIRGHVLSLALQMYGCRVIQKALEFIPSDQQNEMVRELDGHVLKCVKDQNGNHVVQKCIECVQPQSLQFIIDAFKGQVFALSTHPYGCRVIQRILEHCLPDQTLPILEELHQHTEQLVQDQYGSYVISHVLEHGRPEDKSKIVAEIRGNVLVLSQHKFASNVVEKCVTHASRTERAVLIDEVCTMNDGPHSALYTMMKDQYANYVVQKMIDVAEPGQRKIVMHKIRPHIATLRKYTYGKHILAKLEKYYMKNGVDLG
The method in brief:
as §1

The target in experiment [9] is T2, PUM1 PUF domain R6-AFG (Homo sapiens, UniProt Q14671 828-1176, N1043A;Y1044F;Q1047G).
T2 sequence: T1 sequence with S216A, Y217F, S220G
In outline: as §1

Experiment [10] addresses PUM1 PUF domain R5-SRQ (Homo sapiens, UniProt Q14671 828-1176, C1007S). In outline:
as §1

As to “GGCUAGAACUAGUGGAUCCCCCGGCGCCCGGCGGCUCGAGCCCGGGUAAGUGUAAAGAGUCUGCAUGCCGCCGGGCGCCAUGCCUGCAGGUCGACUCUAGAAAACAUG”, in [1], the binding signal is 7.11 log2 enrichment (interaction score).

With “GGCUAGAACUAGUGGAUCCCCCGGCGCCCGGCGGCUCGAGCCCGGGUAAGUGUUAAUAGUCUGCAUGCCGCCGGGCGCCAUGCCUGCAGGUCGACUCUAGAAAACAUG”, the binding signal in experiment [2] is 6.52 log2 enrichment (interaction score). Regarding “GGCUAGAACUAGUGGAUCCCCCGGCGCCCGGCGGCUCGAGCCCGGGUAAGUGUAAUUAGUCUGCAUGCCGCCGGGCGCCAUGCCUGCAGGUCGACUCUAGAAAACAUG”, the binding signal in experiment [3] was 3.56 log2 enrichment (interaction score); in [4], 2.61 log2 enrichment (interaction score). Turning to “GGCUAGAACUAGUGGAUCCCCCGGCGCCCGGCGGCUCGAGCCCGGGUAAGUGUAAAUAGUCUGCAUGCCGCCGGGCGCCAUGCCUGCAGGUCGACUCUAGAAAACAUG”, the binding signal is 1.73 log2 enrichment (interaction score) in [5]; 3.4 log2 enrichment (interaction score) in experiment [2]; 2.78 log2 enrichment (interaction score) in experiment [6]; 4.11 log2 enrichment (interaction score) in experiment [7]; 3 log2 enrichment (interaction score) in [8]; 3.11 log2 enrichment (interaction score) in experiment [9].

On to “GGCUAGAACUAGUGGAUCCCCCGGCGCCCGGCGGCUCGAGCCCGGGUAAGUGUACAUAGUCUGCAUGCCGCCGGGCGCCAUGCCUGCAGGUCGACUCUAGAAAACAUG”, for which the binding signal in experiment [6] was 2.48 log2 enrichment (interaction score). Consider “GGCUAGAACUAGUGGAUCCCCCGGCGCCCGGCGGCUCGAGCCCGGGUAAGUGUAAGUAGUCUGCAUGCCGCCGGGCGCCAUGCCUGCAGGUCGACUCUAGAAAACAUG”, for which, in [3], the binding signal was 5.2 log2 enrichment (interaction score). Turning to “GGCUAGAACUAGUGGAUCCCCCGGCGCCCGGCGGCUCGAGCCCGGGUAAGUGUGAAUAGUCUGCAUGCCGCCGGGCGCCAUGCCUGCAGGUCGACUCUAGAAAACAUG”, the binding signal was 0.2 log2 enrichment (interaction score) in experiment [5] and 3.6 log2 enrichment (interaction score) in experiment [10]. In the case of “GGCUAGAACUAGUGGAUCCCCCGGCGCCCGGCGGCUCGAGCCCGGGUAAGUGUAUAUAGUCUGCAUGCCGCCGGGCGCCAUGCCUGCAGGUCGACUCUAGAAAACAUG”, in [6], the binding signal was 3.92 log2 enrichment (interaction score).

With “GGCUAGAACUAGUGGAUCCCCCGGCGCCCGGCGGCUCGAGCCCGGGUAAGUGUCAAUAGUCUGCAUGCCGCCGGGCGCCAUGCCUGCAGGUCGACUCUAGAAAACAUG”, the binding signal in [5] is 4.64 log2 enrichment (interaction score).
